Measured values reported in PubChem BioAssay (EPA / NIEHS).
Results filed as inconclusive are left out. Calls of active or inactive are those of the source. How the source made its calls, unless noted: active means hit-call score of the fitted dose curve at least 0.9, where 1 is the maximum; inactive means score below 0.9.

Experiments:
[1] = biological target: Paired box protein Pax-6 (Homo sapiens) (UniProt P26367); experiment: ATG_Pax6_CIS: Attagene CIS-FACTORIAL HepG2 Assay for human Paired Box 6 (PAX6) (AID 2282956); conditions: HepG2 CIS-FACTORIAL PAX6 reporter transcription, RNA readout; actives raise or lower the signal
Sequence of Paired box protein Pax-6 (Homo sapiens) (P26367 whole entry, looked up): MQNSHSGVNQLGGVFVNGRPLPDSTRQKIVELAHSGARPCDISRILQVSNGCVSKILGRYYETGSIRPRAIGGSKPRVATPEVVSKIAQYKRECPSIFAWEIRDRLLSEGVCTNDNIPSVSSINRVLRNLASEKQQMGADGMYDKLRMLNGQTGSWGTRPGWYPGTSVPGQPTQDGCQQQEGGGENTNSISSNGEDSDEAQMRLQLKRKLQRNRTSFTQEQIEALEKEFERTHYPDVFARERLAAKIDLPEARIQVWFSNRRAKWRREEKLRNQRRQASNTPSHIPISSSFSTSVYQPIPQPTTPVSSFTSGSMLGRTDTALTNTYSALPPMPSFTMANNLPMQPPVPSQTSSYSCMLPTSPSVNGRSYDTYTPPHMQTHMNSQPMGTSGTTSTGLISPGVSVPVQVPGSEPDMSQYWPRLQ
Summary of the method: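 Fluorescent RT-PCR products separated by capillary electrophoresis report PAX6-linked promoter mRNA in HepG2 cells 24 h post-dose. Curves fitted bidirectionally, DMSO as negative control.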

[2] = ATG_PXRE_CIS: Attagene CIS-FACTORIAL HepG2 Assay for human Pregnane X Receptor Element (PXRE) (AID 2282957); conditions: HepG2 Attagene CIS-FACTORIAL PXRE reporter, mRNA; actives raise or lower the signal
Summary of the method: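 Bidirectional activity, baselined to DMSO, derived from reporter mRNA fluorescence (RT-PCR plus capillary electrophoresis) in HepG2 cells bearing cis-promoter reporter units, 24 h exposure.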

[3] = ATG_RORE_CIS: Attagene CIS-FACTORIAL HepG2 Assay for human RAR-related Orphan Receptor Element (RORE) (AID 2282959); conditions: HepG2 Attagene cis-factorial RORE reporter, mRNA; actives raise or lower the signal
Summary of the method: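 Readout: fluorescent reporter mRNA by RT-PCR plus capillary electrophoresis, 24 h after dosing transfected HepG2 cells. Endogenous transcription factor activity on a cis promoter element is measured. Gain or loss of signal fitted against DMSO.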

[4] = ATG_Sox_CIS: Attagene CIS-FACTORIAL HepG2 Assay for human SRY-box transcription factor (SOX) (AID 2282960); conditions: HepG2 Attagene cis-factorial SOX reporter, mRNA; actives raise or lower the signal
Summary of the method: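 Read-out: fluorescent RT-PCR products of SOX1-linked reporter transcripts resolved by capillary electrophoresis, fitted bidirectionally against DMSO. Transiently transfected HepG2 cells, 24 h after chemical exposure, endogenous transcription factor activity.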

[5] = ATG_SREBP_CIS: Attagene CIS-FACTORIAL HepG2 Assay for human Sterol Regulatory Element Binding (SREBP) (AID 2282962); conditions: HepG2 Attagene cis-factorial SREBP reporter, mRNA; actives raise or lower the signal
Summary of the method: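 Endogenous factor activity is measured in HepG2 through multiplexed reporter units under cis-element control. Following a 24 h incubation, reporter transcripts are reverse-transcribed, PCR-amplified and sized by capillary electrophoresis; activity is fitted in both directions relative to DMSO.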

[6] = biological target: Signal transducer and activator of transcription 3 (Homo sapiens) (UniProt P40763); experiment: ATG_STAT3_CIS: Attagene CIS-FACTORIAL HepG2 Assay for human Signal Transducer and Activator of Transcription 3 (STAT3) (AID 2282963); conditions: HepG2, Attagene cis-factorial STAT3 reporter transcription; actives raise or lower the signal
Sequence of Signal transducer and activator of transcription 3 (Homo sapiens) (P40763 whole entry, looked up, the tested form may be a part): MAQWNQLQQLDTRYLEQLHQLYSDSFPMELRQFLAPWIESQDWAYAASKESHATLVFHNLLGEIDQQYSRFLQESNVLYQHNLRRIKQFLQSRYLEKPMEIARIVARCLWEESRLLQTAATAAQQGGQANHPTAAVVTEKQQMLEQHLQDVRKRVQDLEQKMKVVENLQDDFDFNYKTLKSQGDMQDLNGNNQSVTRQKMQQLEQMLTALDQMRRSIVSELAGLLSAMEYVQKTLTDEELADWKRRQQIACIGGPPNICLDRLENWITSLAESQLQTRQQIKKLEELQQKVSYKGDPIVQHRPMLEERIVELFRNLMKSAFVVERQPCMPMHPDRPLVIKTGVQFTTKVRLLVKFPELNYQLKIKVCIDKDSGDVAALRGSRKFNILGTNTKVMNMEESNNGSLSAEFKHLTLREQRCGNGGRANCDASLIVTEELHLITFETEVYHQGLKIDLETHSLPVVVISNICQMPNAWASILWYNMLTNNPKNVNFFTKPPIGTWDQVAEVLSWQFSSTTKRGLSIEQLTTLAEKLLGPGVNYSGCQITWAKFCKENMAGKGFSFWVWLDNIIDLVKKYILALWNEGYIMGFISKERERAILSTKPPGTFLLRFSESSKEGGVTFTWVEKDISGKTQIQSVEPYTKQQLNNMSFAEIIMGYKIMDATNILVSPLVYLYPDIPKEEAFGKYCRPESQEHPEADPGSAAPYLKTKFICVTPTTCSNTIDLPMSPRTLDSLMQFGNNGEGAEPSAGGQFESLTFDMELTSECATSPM
Summary of the method: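 Fluorescence intensity of 6-FAM-labelled reporter fragments, separated by capillary electrophoresis after RT-PCR, gave the signal. Cells were HepG2 transfected with cis-element reporter units and treated 24 h; fitting was bidirectional relative to DMSO.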

[7] = ATG_TA_CIS: Attagene CIS-FACTORIAL HepG2 Assay for human TA Basal Promoter (AID 2282964); conditions: HepG2 Attagene CIS-factorial TA basal promoter reporter; actives raise or lower the signal
Summary of the method: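 Read-out: fluorescent reporter-transcript fragments resolved by capillary electrophoresis after RT-PCR and HpaI digestion. Source: HepG2 cells carrying transiently transfected multi-reporter cis constructs, treated 24 h. Endpoint fitted bidirectionally relative to DMSO.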

[8] = ATG_TCF_b_cat_CIS: Attagene CIS-FACTORIAL HepG2 Assay for human T-Cell-Factor with beta-catenin (TCF/b-cat) (AID 2282965); conditions: HepG2 TCF/beta-catenin cis-reporter transcription, actives raise or lower the signal
Summary of the method: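 HepG2 cells transiently transfected with cis-promoter-driven multiplexed reporter units; reporter mRNA measured 24 h after dosing by RT-PCR, FAM labelling, HpaI digestion and capillary electrophoresis. Bidirectional fitting relative to DMSO baseline.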

[9] = ATG_TAL_CIS: Attagene CIS-FACTORIAL HepG2 Assay for human TAL Basal Promoter (AID 2282966); conditions: HepG2 Attagene cis-factorial TAL promoter reporter; actives raise or lower the signal;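 further: background control endpoint measuring basal TAL promoter reporter mRNA not a specific factor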
Summary of the method: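 Human hepatoma HepG2 cells, transfected with promoter-regulated reporter units, were treated 24 h. Reporter transcript levels, measured through RT-PCR and capillary electrophoresis, were fitted for gain or loss relative to DMSO.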

[10] = ATG_TGFb_CIS: Attagene CIS-FACTORIAL HepG2 Assay for human Transforming Growth Factor (TGF) (AID 2282967); conditions: HepG2 Attagene CIS TGFb reporter, mRNA transcription; actives raise or lower the signal
Summary of the method: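 Transient MRTU transfection of HepG2 (FuGene 6). Dose 24 h. TriZol RNA, oligo(dT) RT, PCR, 6-FAM primer extension, HpaI cut, CE. Bidirectional fit, DMSO = baseline.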

[11] = biological target: Steroid hormone receptor ERR1 (Homo sapiens) (UniProt P11474); experiment: ATG_ERRa_TRANS: Attagene TRANS-FACTORIAL HepG2 Assay for human Estrogen-Related Receptor alpha (ERRa) (AID 2282971; active means hit-call score of the fitted dose curve at least 0.9, where 1 is the maximum); conditions: HepG2 Attagene TRANS reporter, ERRa transactivation
Sequence of Steroid hormone receptor ERR1 (Homo sapiens) (P11474 whole entry, looked up, the tested form may be a part): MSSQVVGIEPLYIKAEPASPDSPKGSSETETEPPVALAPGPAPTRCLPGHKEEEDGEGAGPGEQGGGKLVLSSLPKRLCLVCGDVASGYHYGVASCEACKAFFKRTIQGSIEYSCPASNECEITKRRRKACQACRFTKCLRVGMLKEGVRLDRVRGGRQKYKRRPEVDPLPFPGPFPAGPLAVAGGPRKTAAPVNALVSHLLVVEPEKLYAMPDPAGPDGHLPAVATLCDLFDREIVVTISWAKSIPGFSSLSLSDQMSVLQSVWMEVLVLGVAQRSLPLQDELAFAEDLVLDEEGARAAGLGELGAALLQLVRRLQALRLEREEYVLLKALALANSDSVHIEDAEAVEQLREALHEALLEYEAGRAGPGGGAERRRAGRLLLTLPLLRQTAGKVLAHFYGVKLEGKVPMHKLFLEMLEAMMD
Summary of the method: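 Signal gain relative to DMSO for an ERRa-Gal4 chimeric receptor, read as reporter mRNA by RT-PCR/capillary electrophoresis. Human HepG2 liver cells, transient multiplex reporter transfection, 24 h chemical exposure.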

[12] = biological target: X-box-binding protein 1 (Homo sapiens) (UniProt P17861); experiment: ATG_Xbp1_CIS: Attagene CIS-FACTORIAL HepG2 Assay for human X-box Binding Protein 1 (XBP1) (AID 2282972); conditions: HepG2 XBP1 cis-element reporter, Attagene multiplex; actives raise or lower the signal
Sequence of X-box-binding protein 1 (Homo sapiens) (P17861 whole entry, looked up): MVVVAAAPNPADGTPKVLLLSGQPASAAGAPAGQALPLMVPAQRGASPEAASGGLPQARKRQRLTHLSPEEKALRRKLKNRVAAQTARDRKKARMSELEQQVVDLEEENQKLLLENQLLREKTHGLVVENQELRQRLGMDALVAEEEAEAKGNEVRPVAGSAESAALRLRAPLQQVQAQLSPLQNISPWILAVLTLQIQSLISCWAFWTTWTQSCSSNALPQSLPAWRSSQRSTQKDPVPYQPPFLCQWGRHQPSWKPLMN
Summary of the method: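 Multiplexed cis-reporter readout in transfected HepG2 liver cells. Exposure lasted 24 hours. Activity in either direction was fitted against DMSO as negative control and baseline.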

[13] = ATG_M_19_TRANS: Attagene TRANS-FACTORIAL HepG2 Assay for M19 Transcription Factor (Internal Marker) (AID 2282974; active means hit-call score of the fitted dose curve at least 0.9, where 1 is the maximum); conditions: HepG2 Attagene TRANS-FACTORIAL M19 internal marker reporter
Summary of the method: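 24 h chemical exposure of transiently transfected HepG2 (MRTU library). RNA → oligo(dT) RT → PCR → 6-FAM labelling → HpaI cut → CE fluorescence. Positive-direction fit vs DMSO baseline; background internal-marker readout.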

[14] = ATG_GAL4_TRANS: Attagene TRANS-FACTORIAL HepG2 Assay for GAL4 (Internal Marker) (AID 2282976; active means hit-call score of the fitted dose curve at least 0.9, where 1 is the maximum); conditions: HepG2 Attagene TRANS GAL4 internal marker reporter
Summary of the method: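 Liver HepG2 line bearing multiplexed GAL4-UAS reporter constructs; 24 h chemical treatment. Transcripts were quantified as fluorescent fragments on capillary electrophoresis after RT-PCR and HpaI cut, with activity fitted upward from DMSO.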

[15] = biological target: Estrogen-related receptor gamma (Homo sapiens) (UniProt P62508); experiment: ATG_ERRg_TRANS: Attagene TRANS-FACTORIAL HepG2 Assay for human Estrogen-Related Receptor gamma (ERRg) (AID 2282977; active means hit-call score of the fitted dose curve at least 0.9, where 1 is the maximum;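 further: hits increase reporter signal over DMSO so potencies reflect activators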); conditions: HepG2 Attagene TRANS reporter, ERRg transactivation
Sequence of Estrogen-related receptor gamma (Homo sapiens) (P62508 whole entry, looked up, the tested form may be a part): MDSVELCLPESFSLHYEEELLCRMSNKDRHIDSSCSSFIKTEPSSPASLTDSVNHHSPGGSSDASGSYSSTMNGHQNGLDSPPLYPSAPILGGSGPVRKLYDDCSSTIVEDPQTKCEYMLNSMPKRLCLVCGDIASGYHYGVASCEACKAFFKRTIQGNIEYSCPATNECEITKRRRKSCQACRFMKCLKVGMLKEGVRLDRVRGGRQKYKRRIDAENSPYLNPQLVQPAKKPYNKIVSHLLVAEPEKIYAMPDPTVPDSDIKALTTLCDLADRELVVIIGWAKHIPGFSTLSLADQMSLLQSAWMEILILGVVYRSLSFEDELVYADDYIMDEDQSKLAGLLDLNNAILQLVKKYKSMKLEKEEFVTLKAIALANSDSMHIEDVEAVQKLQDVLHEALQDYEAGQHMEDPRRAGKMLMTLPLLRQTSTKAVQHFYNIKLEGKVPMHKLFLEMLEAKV
Summary of the method: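 Exogenous NR-Gal4 chimera activity measured as reporter transcript induction after 24 h in transiently transfected HepG2 cells. RNA reverse-transcribed, PCR-amplified, 6-FAM-labelled and resolved by capillary electrophoresis; increase over DMSO baseline.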

[16] = biological target: Transcription factor Sp1 (Homo sapiens) (UniProt P08047); experiment: ATG_Sp1_CIS: Attagene CIS-FACTORIAL HepG2 Assay for human Specificity Protein 1 (Sp1) (AID 2282961); conditions: HepG2 Sp1 cis-reporter transcription, actives raise or lower the signal
Sequence of Transcription factor Sp1 (Homo sapiens) (P08047 whole entry, looked up): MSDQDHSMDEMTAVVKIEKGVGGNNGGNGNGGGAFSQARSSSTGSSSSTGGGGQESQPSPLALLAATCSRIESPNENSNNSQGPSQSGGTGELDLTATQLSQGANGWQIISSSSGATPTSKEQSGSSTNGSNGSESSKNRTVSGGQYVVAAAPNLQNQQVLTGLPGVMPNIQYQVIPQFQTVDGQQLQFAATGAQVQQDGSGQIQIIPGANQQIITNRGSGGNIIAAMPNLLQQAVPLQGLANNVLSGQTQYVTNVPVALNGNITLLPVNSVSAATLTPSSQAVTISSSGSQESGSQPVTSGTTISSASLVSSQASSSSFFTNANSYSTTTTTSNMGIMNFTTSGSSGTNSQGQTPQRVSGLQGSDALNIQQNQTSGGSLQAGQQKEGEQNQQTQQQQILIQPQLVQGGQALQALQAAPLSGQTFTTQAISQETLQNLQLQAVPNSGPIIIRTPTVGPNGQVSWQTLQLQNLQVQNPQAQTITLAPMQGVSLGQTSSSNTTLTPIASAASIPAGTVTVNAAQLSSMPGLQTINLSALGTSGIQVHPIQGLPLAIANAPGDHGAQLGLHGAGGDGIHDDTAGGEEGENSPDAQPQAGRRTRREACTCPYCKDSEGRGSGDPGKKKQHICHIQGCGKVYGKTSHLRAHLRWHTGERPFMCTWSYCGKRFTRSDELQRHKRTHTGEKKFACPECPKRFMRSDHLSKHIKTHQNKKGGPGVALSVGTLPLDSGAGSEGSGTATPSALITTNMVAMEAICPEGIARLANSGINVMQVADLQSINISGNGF
Summary of the method: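 Read-out: fluorescence of 6-FAM-labeled, HpaI-digested RT-PCR products separated by capillary electrophoresis. HepG2 cells carried transfected cis-element reporter units and were exposed to chemicals for 24 h; gain or loss of signal fitted relative to DMSO.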

[17] = ATG_VDRE_CIS: Attagene CIS-FACTORIAL HepG2 Assay for human Vitamin D Receptor Element (VDRE) (AID 2282968); conditions: HepG2 VDRE cis-reporter transcription, actives raise or lower the signal
Summary of the method: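 Compounds were applied for 24 h to HepG2 cells transfected with promoter-regulated reporter units. Total RNA was reverse-transcribed, and reporter amplicons were fluorescently labelled and sized by capillary electrophoresis.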

[18] = biological target: Nuclear receptor subfamily 1 group I member 3 (Homo sapiens) (UniProt Q14994); experiment: ATG_CAR_TRANS: Attagene TRANS-FACTORIAL HepG2 Assay for human Constitutive Androstane Receptor (CAR) (AID 2282969; active means hit-call score of the fitted dose curve at least 0.9, where 1 is the maximum;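 further: activators raise reporter mRNA above DMSO so AC50 marks induction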); conditions: HepG2 Attagene TRANS-FACTORIAL CAR reporter
Sequence of Nuclear receptor subfamily 1 group I member 3 (Homo sapiens) (Q14994 whole entry, looked up, the tested form may be a part): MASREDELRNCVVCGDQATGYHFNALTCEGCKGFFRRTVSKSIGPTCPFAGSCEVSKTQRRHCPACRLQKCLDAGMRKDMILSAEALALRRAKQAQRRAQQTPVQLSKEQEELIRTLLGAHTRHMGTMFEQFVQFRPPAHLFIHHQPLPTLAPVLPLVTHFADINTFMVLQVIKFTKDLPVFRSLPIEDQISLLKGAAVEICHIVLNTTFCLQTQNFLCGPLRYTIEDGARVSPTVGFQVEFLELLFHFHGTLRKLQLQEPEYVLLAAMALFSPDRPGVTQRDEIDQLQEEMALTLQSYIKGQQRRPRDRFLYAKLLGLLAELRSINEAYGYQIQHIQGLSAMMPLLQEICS
Summary of the method: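 Transiently transfected HepG2, multiplex TRANS reporters (CAR-Gal4 chimera driving GAL4-UAS reporter). 24 h dosing. Readout: reporter transcript by RT-PCR + capillary electrophoresis, fluorescence intensity; positive direction vs DMSO.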

[19] = biological target: Estrogen receptor (Homo sapiens) (UniProt P03372); experiment: ATG_ERa_TRANS: Attagene TRANS-FACTORIAL HepG2 Assay for human Estrogen Receptor alpha (ERa) (AID 2282970; active means hit-call score of the fitted dose curve at least 0.9, where 1 is the maximum); conditions: HepG2 Attagene TRANS ERa GAL4 reporter, mRNA
Sequence of Estrogen receptor (Homo sapiens) (P03372 whole entry, looked up, the tested form may be a part): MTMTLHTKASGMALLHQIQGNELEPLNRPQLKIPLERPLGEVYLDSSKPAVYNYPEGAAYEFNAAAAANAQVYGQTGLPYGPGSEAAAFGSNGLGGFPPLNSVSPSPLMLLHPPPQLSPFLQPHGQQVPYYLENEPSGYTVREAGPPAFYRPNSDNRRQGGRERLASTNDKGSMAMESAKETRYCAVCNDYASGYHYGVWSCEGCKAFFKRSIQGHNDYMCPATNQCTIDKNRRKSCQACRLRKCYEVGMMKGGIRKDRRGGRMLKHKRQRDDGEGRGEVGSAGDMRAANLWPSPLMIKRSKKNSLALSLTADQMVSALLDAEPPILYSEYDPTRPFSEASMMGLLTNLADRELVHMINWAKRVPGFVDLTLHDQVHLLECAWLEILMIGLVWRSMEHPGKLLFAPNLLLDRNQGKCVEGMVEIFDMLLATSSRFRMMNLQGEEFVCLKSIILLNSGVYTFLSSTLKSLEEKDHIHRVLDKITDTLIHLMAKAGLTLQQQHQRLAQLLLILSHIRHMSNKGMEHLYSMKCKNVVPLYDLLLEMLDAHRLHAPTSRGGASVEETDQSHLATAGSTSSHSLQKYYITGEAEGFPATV
Summary of the method: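 Signal derives from fluorescence of labelled reporter PCR fragments separated by capillary electrophoresis. HepG2 cells transiently carrying multiple GAL4-UAS reporter units were treated 24 hours, and induction above DMSO baseline was fitted as activity.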

Row | Compound | outcome [1] | AC50 [2] | outcome [3] | outcome [4] | outcome [5] | outcome [6] | outcome [7] | outcome [8] | outcome [9] | outcome [10] | outcome [11] | outcome [12] | outcome [13] | outcome [14] | outcome [15] | outcome [2] | outcome [16] | outcome [17] | outcome [18] | outcome [19]
1 | CC(=O)OCCCc1ccccc1 | inactive | 27.4 µM (active) | inactive | inactive | inactive | inactive | inactive | inactive | inactive | inactive | inactive | inactive | inactive | inactive | inactive | – | – | – | – | –
2 | CC(=O)O[C@H]1C[C@@H]2CC[C@@]1(C)C2(C)C | inactive | – | inactive | inactive | inactive | inactive | – | – | inactive | inactive | – | inactive | inactive | inactive | – | inactive | inactive | inactive | – | –
3 | CCN(CCC#N)c1ccc(N=Nc2ccc([N+](=O)[O-])cc2)cc1 | inactive | – | inactive | – | inactive | inactive | inactive | inactive | inactive | – | – | inactive | – | inactive | inactive | inactive | inactive | inactive | inactive | –
4 | C=C(C)C(=O)OCCOCCOCCOC(=O)C(=C)C | inactive | 54.8 µM (active) | inactive | inactive | inactive | inactive | inactive | inactive | inactive | inactive | – | inactive | inactive | inactive | – | – | – | inactive | – | –
5 | CCCC(=O)OC(C)(C)Cc1ccccc1 | inactive | 27 µM (active) | inactive | inactive | – | inactive | – | inactive | inactive | inactive | – | inactive | inactive | inactive | – | – | inactive | inactive | – | –
6 | CCCCC1CCC(O)CC1 (centres undefined) | inactive | – | inactive | inactive | inactive | inactive | inactive | inactive | inactive | inactive | – | – | – | inactive | – | inactive | – | inactive | – | –
7 | CCC1(c2ccccc2)C(=O)NCNC1=O | inactive | – | inactive | inactive | inactive | inactive | – | inactive | inactive | inactive | – | inactive | – | – | – | inactive | inactive | inactive | – | –
8 | O=CN1CCOCC1 | inactive | – | inactive | – | inactive | inactive | inactive | inactive | inactive | – | – | inactive | inactive | – | – | inactive | inactive | – | – | inactive
9 | CC(=O)O[C@@H]1CC2CCC1(C)C2(C)C (some centres undefined) | inactive | – | inactive | inactive | – | inactive | inactive | inactive | inactive | inactive | – | inactive | inactive | inactive | – | inactive | inactive | inactive | – | –
